# The full list was thinned out, with hits kept by preference.
# Anthrax LF inh2: blocks Bacillus anthracis lethal factor protease; P15917; multiplex microsphere protease cleavage assay, LF; inhibition, % at 10 µM; actives 0.12% (n = 360,000); note: plate controls were buffer without enzyme for full effect and enzyme alone for no effect
# Autofluor counter: compound fluorescence in toxin protease inhibitor counterscreen; actives 3.1% (n = 360,000); fluorescence intensity (concentration not given with the values); AID 624483; compound autofluorescence counterscreen, microsphere flow cytometry; hits give high values; in the data active = fluorescence intensity above about 16000; inconclusive = no clear call, values can overlap the other calls
# TcdB inh: inhibitors of Clostridioides difficile toxin B glycohydrolase; P18177; TcdB glycohydrolase enzymatic assay, plate reader; inhibition, % at 9.99 µM; actives 0.24% (n = 350,000); in the data active = inhibition above about 10%
# BoNT-A LC inh2: BoNT A light chain protease inhibition | multiplex microsphere protease substrate cleavage, flow cytometry | inhibition, % at 10 µM | actives 0.17% (n = 360,000) | AID 588499; note: plate controls were buffer without enzyme for full effect and enzyme alone for no effect
# BoNT F protease: inhibitors of Botulinum neurotoxin F light chain protease; inhibition, % at 10 µM; AID 588497; actives 0.22% (n = 360,000); Multiplex microsphere protease cleavage assay, flow cytometry; in the data active = inhibition above about 35%, passing the limit was not always enough; inconclusive = no clear call, values can overlap the other calls; note: plate controls were buffer without enzyme for full effect and enzyme alone for no effect
# BoNT-A LC CP2: BoNT/A light chain protease inhibition. shares compounds with BoNT-A LC inh2. multiplex microsphere protease cleavage assay, flow cytometry. inhibition, % at 10 µM. actives 10% (n = 150). AID 602325; in the data active = inhibition above about 24%
# Anthrax LF CP2: inhibitors of Bacillus anthracis lethal factor protease; actives 7% (n = 150); inhibition, % at 10 µM; multiplex microsphere protease cleavage assay; shares compounds with BoNT-A LC inh2; in the data active = inhibition above about 25%
# BoNT-F LC CP2: inhibitors of botulinum neurotoxin F light chain protease; inhibition, % at 10 µM; shares compounds with BoNT-A LC inh2; multiplex microsphere protease cleavage assay, flow cytometry; actives 7% (n = 150); AID 602336; in the data active = inhibition above about 25%
# An asterisk follows results filed as active; ? = inconclusive; · = no result shown. Cut-off read from the data, not from the text of the source, unless noted: active = inhibition above about 30%; inconclusive = no clear call, values can overlap the other calls; inactive = below that.
SMILES,Anthrax LF inh2,Autofluor counter,TcdB inh,BoNT-A LC inh2,BoNT F protease,BoNT-A LC CP2,Anthrax LF CP2,BoNT-F LC CP2
Brc1ccc(CSc2nnc(-c3cnccn3)n2Cc2ccco2)cc1,-2.5,11396,2.6,-0.4,-0.2,·,·,·
Cc1ccc(S(=O)(=O)N(C)C[C@H]2Oc3ccc(NC(=O)Cn4cnnn4)cc3CC(=O)N([C@@H](C)CO)C[C@H]2C)cc1,·,·,0.9,·,·,·,·,·
COc1ccccc1Cc1c(-c2ccc(F)cc2)nc2cc(C)c(Br)c(C)n12,9.2,6390,0.7,1.2,-19.5,24.7*,-3.7,21.3
COc1ccc(-c2cc3c(c4c2ccn4C)C2CCC3C2)cc1OC (stereo unspecified),6.5,4059,1.1,20.5,-30.3,13.6,2.7,-22.0
Cc1cc2cc(CNC(=O)c3cccc([N+](=O)[O-])c3)ccc2[nH]1,-48.8,2875,1.9,78.8*,-64.1,26.8*,-1.0,14.4
COCC(=O)Nc1ccc2c(c1)OC[C@H](C)N(CC1CC1)C[C@H](C)[C@@H](OC)CN(C)C2=O,·,·,-1.7,·,·,·,·,·
Cn1ccc2c(-c3cccc4ccccc34)cc3c(c21)C1CCC3C1 (stereo unspecified),-13.3,4492,0.0,0.0,2.6,1.2,-2.8,-2.8
O=C(C1COc2ccccc2O1)N1CCN(S(=O)(=O)c2ccccc2)CC1 (stereo unspecified),0.5,4636,1.5,-1.7,-3.3,·,·,·
Cc1cc2nc(-c3cccc(Br)c3)c(Cc3cccc(Cl)c3)n2c(C)c1Br,-4.7,5299,1.8,0.1,-8.4,11.7,2.6,44.8*
CO[C@H]1CN(C)C(=O)c2cc(NC(=O)C3CC3)ccc2OC[C@H](C)N(Cc2nccs2)C[C@H]1C,·,·,1.1,·,·,·,·,·
CC(=O)Nc1ccc(S(=O)(=O)NCc2ccc3c(c2)cc(C)n3C)cc1,-115.1,1283,7.8,71.8*,-112.1,18.9,22.7,-6.6
Cc1cc2cc(CNC(=O)C3CCCC3)ccc2n1C,1.3,3369,-0.7,44.6*,-32.1,4.2,4.4,-1.8
CN(C)C(=O)C[C@@H]1CC[C@@H]2[C@H](COC[C@H](O)CN2Cc2nccs2)O1,·,·,0.4,·,·,·,·,·
Cc1nc(SCC(=O)Nc2c(C)n(C)n(-c3ccccc3)c2=O)[nH]c(=O)c1Cc1ccccc1,-0.1,10493,0.2,0.7,11.0,·,·,·
O=C(NCCCN1CCOCC1)c1ccccc1,0.0,3304,·,-0.8,-1.5,·,·,·
Cc1ccc(S(=O)(=O)NCc2ccc3[nH]c(C)cc3c2)cc1,0.4,4738,0.4,20.2,-42.1,1.4,-1.0,3.4
O=C(Nc1ccccc1F)N[C@H]1CC[C@H](CCNS(=O)(=O)c2ccccc2)O[C@H]1CO,·,·,0.8,·,·,·,·,·
COc1ccccc1Cc1c(-c2ccc(C)cc2)nc2cc(C)c(Br)c(C)n12,4.4,4617,0.5,1.8,-1.5,10.1,7.0,19.4
Cn1c(CNC(=O)c2ccco2)nnc1SCC(=O)Nc1ccc(Br)cc1F,-0.5,2580,·,-1.0,-15.9,·,·,·
Cc1noc(C)c1NC(=O)Nc1ccc2c(c1)C(=O)N([C@@H](C)CO)C[C@H](C)[C@@H](CN(C)C(=O)NC(C)C)O2,·,·,-0.5,·,·,·,·,·
COc1ccc(NC(=O)c2cc(S(=O)(=O)N3CCCC3)ccc2C)cn1,44.9*,2946,0.9,11.7,73.3*,1.2,-2.1,-1.2
COc1cccc2cc(C(=O)C3=C(O)C(=O)N(CCN(C)C)C3c3ccc(F)cc3)oc12 (stereo unspecified),-1.8,9446,·,0.0,1.6,·,·,·
O=C(O)CN1CCN(CC(=O)O)CCN(CC(=O)O)CCN(CC(=O)O)CC1,8.9,5999,2.1,9.1,63.1*,6.2,3.7,48.1*
C=CCn1c(SCC(=O)NCCO)nc2sc(C)c(C)c2c1=O,-1.0,2147,1.6,-0.3,-4.7,·,·,·
CCCCN(C(=O)c1sc2nc3n(c(=O)c2c1C)CCC3)c1c(N)n(CC(C)C)c(=O)[nH]c1=O,1.5,5247,1.6,0.1,-7.0,·,·,·
SMILES,Anthrax LF inh2,Autofluor counter,TcdB inh,BoNT-A LC inh2,BoNT F protease,BoNT-A LC CP2,Anthrax LF CP2,BoNT-F LC CP2
Cc1cc2cc(CNC(=O)c3ccc(Br)o3)ccc2[nH]1,-78.5,2858,0.6,66.7*,-110.3,22.8,18.3,-18.1
Cc1ccc2c(c1)c(C)cc[n+]2Cc1ccccc1,-8.5,7550,·,9.2,-42.8,·,·,·
COCC(=O)N1C[C@@H](C)[C@H](OC)CN(C)C(=O)c2cc(NC(=O)c3cnccn3)ccc2OC[C@@H]1C,·,·,1.1,·,·,·,·,·
Cc1c(C(=O)NCc2ccc3c(c2)cc(C)n3C)cccc1[N+](=O)[O-],-100.3,1750,1.3,77.9*,-88.4,5.8,3.0,-7.9
C[C@@H]1CCCCO[C@H](CN(C)C(=O)CCCN(C)C)[C@@H](C)CN([C@@H](C)CO)C(=O)c2cc(NC(=O)CCC(F)(F)F)ccc2O1,·,·,-0.5,·,·,·,·,·
Cn1ccc2c(-c3ccc(F)nc3)cc3c(c21)C1CCC3C1 (stereo unspecified),37.2*,3942,0.2,50.3*,4.6,33.4*,32.2*,0.8
C[C@@H]1CN([C@@H](C)CO)S(=O)(=O)c2ccc(C#C[C@@H](C)O)cc2O[C@@H]1CN(C)Cc1ccccn1,·,·,-1.7,·,·,·,·,·
COc1cc(/C=C/C(=O)N2CCCC=CC2=O)cc(OC)c1OC,·,·,1.5,·,·,·,·,·
Cc1cc2cc(CNC(=O)Cc3cccs3)ccc2n1C,-52.9,2301,·,74.8*,-62.3,19.6,9.2,-22.7
Cn1ccc2c(-c3cccnc3)cc3c(c21)C1CCC3C1 (stereo unspecified),4.2,5938,2.9,0.8,1.5,1.7,0.4,9.6
COc1ccccc1Cc1c(-c2ccccc2)nc2cc(C)c(Br)c(C)n12,7.3,4357,0.3,1.2,-3.0,2.9,-1.6,-2.9
Cc1ccc(-c2ccc3c(c2)O[C@@H](CN(C)C)[C@@H](C)CN([C@H](C)CO)S3(=O)=O)cc1,·,·,-0.2,·,·,·,·,·
Cc1cc2cc(CNC(=O)c3ccc(Br)o3)ccc2n1C,-24.1,2858,-0.3,62.1*,-60.7,14.9,10.5,-11.4
Cc1cc(C)c(S(=O)(=O)NCc2ccc3c(c2)cc(C)n3C)c(C)c1,-36.1,1929,0.5,77.5*,-79.4,5.0,1.0,-7.7
Cc1cc2cc(CNS(=O)(=O)c3ccc4ccccc4c3)ccc2n1C,-89.1,2284,0.9,47.2*,-108.3,19.7,6.4,-26.9
O=C(Nc1ccncc1)c1cn(-c2ccccc2)nc1-c1cccs1,-1.6,?,·,-1.4,-21.3,·,·,·
CC(C)CC#Cc1ccc2c(c1)O[C@H](CN(C)C(=O)CC1CC1)[C@@H](C)CN([C@H](C)CO)S2(=O)=O,·,·,0.5,·,·,·,·,·
C[C@@H]1CN([C@H](C)CO)C(=O)c2cc(NS(=O)(=O)c3ccccc3)ccc2O[C@@H](C)CCCCO[C@H]1CN(C)C(=O)c1ccccc1,·,·,-3.5,·,·,·,·,·
Cc1noc(C)c1NC(=O)Nc1cccc2c1O[C@@H](CN(C)C(=O)Nc1ccc3c(c1)OCO3)[C@@H](C)CN([C@@H](C)CO)C2=O,·,·,0.4,·,·,·,·,·
